Data: PubChem BioAssay (NCATS)
Records with an inconclusive call do not appear. A call without a number means that no potency is given here. Values without a mark were called inactive. Activity calls are given as the source filed them. The call rests on the fitted dose curve; in most records, active means well fitted curve in the direction sought with a large enough effect; inconclusive means small, poorly fitted or top-dose-only effect, or another doubt; inactive means no such curve, though single readings can be large; an effect the other way counts as inactive or inconclusive.

What was measured:
[1] = target: Rap guanine nucleotide exchange factor 3 (Homo sapiens) (UniProt O95398); assay: Confirmatory qHTS for agonist of cAMP-regulated guanine nucleotide exchange factor 3 (EPAC1) (AID 1645881);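 further: EPAC1 catalysed release of BODIPY-GDP from Rap1B seen as fluorescence loss; nearly all actives have a fitted effect of over 75% in size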
Rap guanine nucleotide exchange factor 3 (Homo sapiens), sequence (O95398 whole entry, looked up): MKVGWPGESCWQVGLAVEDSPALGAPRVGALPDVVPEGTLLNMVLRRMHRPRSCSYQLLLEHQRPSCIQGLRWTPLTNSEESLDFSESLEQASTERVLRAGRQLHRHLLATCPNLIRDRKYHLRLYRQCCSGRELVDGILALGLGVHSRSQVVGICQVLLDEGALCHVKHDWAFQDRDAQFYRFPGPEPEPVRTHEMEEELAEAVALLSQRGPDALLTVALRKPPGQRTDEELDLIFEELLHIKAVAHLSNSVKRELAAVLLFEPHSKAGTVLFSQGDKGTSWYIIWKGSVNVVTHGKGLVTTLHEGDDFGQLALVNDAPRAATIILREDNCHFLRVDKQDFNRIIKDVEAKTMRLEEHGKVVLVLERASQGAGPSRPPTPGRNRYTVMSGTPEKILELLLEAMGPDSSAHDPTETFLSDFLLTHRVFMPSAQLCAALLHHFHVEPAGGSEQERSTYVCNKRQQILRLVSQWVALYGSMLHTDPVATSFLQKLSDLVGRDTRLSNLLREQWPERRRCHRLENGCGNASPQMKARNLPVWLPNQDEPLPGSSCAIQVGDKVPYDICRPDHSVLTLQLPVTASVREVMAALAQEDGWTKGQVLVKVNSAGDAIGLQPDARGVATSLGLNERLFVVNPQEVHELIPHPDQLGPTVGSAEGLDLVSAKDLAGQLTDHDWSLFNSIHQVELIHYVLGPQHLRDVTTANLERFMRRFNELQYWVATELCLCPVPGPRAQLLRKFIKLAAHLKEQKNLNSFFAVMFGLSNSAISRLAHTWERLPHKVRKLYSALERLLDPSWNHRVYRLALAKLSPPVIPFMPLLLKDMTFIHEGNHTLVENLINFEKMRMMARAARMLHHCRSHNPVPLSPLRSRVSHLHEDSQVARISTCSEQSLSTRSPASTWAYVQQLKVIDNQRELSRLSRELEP

[2] = target: Rap guanine nucleotide exchange factor 4 (Homo sapiens) (UniProt Q8WZA2); assay: Confirmatory qHTS for agonist of cAMP-regulated guanine nucleotide exchange factor 4 (EPAC2) (AID 1645884);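 further: nucleotide exchange releases bodipy-GDP from Rap1 and this lowers its fluorescence; nearly all actives have a fitted effect of over 65% in size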
Rap guanine nucleotide exchange factor 4 (Homo sapiens), sequence (Q8WZA2 whole entry, looked up): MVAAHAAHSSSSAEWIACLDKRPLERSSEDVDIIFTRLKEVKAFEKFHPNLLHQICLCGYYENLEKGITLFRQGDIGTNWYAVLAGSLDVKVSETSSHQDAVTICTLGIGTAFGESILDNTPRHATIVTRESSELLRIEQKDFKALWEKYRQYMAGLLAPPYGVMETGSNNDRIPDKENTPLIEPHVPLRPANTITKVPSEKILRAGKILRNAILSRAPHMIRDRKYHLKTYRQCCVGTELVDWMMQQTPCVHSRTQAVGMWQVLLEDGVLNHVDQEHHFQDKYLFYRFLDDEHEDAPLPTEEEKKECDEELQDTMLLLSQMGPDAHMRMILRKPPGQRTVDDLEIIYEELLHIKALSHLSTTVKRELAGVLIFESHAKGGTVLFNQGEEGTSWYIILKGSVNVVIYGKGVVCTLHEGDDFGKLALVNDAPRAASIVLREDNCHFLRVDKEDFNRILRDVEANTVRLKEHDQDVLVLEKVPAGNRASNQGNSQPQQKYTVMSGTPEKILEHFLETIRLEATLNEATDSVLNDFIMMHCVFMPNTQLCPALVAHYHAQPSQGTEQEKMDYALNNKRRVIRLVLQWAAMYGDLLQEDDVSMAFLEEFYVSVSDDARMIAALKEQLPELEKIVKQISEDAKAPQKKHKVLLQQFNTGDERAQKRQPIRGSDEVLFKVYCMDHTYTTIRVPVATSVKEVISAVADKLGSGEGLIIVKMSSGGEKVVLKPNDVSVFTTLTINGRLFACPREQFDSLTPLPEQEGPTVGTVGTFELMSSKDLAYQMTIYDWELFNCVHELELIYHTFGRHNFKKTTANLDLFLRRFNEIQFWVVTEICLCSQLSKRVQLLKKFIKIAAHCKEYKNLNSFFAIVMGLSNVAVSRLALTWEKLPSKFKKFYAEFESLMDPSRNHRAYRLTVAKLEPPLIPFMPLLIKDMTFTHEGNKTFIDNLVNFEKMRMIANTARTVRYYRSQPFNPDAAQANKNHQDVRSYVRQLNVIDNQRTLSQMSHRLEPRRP

[3] = target: Rap guanine nucleotide exchange factor 4 (Homo sapiens) (UniProt Q8WZA2); assay: Confirmatory qHTS for antagonist of cAMP-regulated guanine nucleotide exchange factor 4 (EPAC2) (AID 1645885); further: nearly all actives have a fitted effect of over 25% in size; further: potency means the concentration at half of the fitted maximal effect
[4] = target: Rap guanine nucleotide exchange factor 3 (Homo sapiens) (UniProt O95398); assay: Counterscreen qHTS for antagonist of cAMP-regulated guanine nucleotide exchange factor 3 (EPAC1) (AID 1645888);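 further: fluorescence loss as bound BODIPY-GDP is released from Rap1B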
Summary of the method: (§1)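 Measured: fluorescence of BODIPY-GDP bound to Rap1B, which falls as exchange proceeds. Conditions include 50 uM competing GDP, 5 and 30 min reads, and a later cAMP challenge for antagonist detection.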

[5] = target: Rap guanine nucleotide exchange factor 3 (Homo sapiens) (UniProt O95398); assay: Counterscreen qHTS for agonist of cAMP-regulated guanine nucleotide exchange factor 3 (EPAC1) (AID 1645889); further: nearly all actives have a fitted effect of over 40% in size
Summary of the method: as §1

| SMILES | Potency [1] | Potency [2] | Potency [3] | Potency [4] | Potency [5] | activation [2] | activity change, negative = inhibition [4] | activation [5] | outcome [3] |
| --- | --- | --- | --- | --- | --- | --- | --- | --- | --- |
| Cc1nn(CCc2nn[nH]n2)c2nc(-c3ccc(Br)cc3)cc(C(F)(F)F)c12 | inactive | inactive | inactive | inactive | inactive | – | – | – | – |
| CCc1ccc(NS(=O)(=O)c2cc3c4c(c2)CCN4C(=O)CC3)cc1 | inactive | inactive | inactive | inactive | inactive | – | – | – | – |
| CCn1c(SCC(=O)Nc2sc3c(c2C(N)=O)CCC(C)C3)nnc1-c1ccco1 (stereo not given) | inactive | inactive | inactive | inactive | inactive | – | – | – | – |
| Cc1ccc(-c2nnc(Nc3ccc(OCC(N)=O)cc3)c3ccccc23)cc1S(N)(=O)=O | inactive | inactive | inactive | inactive | inactive | – | – | – | – |
| Cc1cccc(C)c1-c1ccc(CN2C(CC(C)C)C(=O)N(Cc3cn(CCO)nn3)CCS2(=O)=O)cc1 (stereo not given) | inactive | – | inactive | – | – | -6.44% [at 17.1 µM, percent relative to cAMP agonist control] | 9.55% [at 30.8 µM] | 18.7% [at 30.8 µM] | – |
| Cc1cc(C)n2nc(C(=O)N/N=C/c3c4ccccc4cc4ccccc34)nc2n1 | inactive | – | inactive | – | – | 2.45% [at 17.1 µM, percent relative to cAMP agonist control] | 4.99% [at 30.8 µM] | 34.9% [at 30.8 µM] | – |
| CCCCN(C(=O)Cn1ncc(Cl)c(Cl)c1=O)c1c(N)n(CC(C)C)c(=O)[nH]c1=O | inactive | – | inactive | – | – | 3.26% [at 17.1 µM, percent relative to cAMP agonist control] | -8.9% [at 30.8 µM] | 16.5% [at 30.8 µM] | – |
| OC(c1cc(F)cc(Cl)c1)c1ncc(-c2cccc(C(F)(F)F)c2)[nH]1 (stereo not given) | inactive | – | inactive | – | – | -1.66% [at 17.1 µM, percent relative to cAMP agonist control] | -12% [at 30.8 µM] | 19.7% [at 30.8 µM] | – |
| CCN(CC)c1ccc(/C=C2/C(=O)c3ccc(C(=O)O)cc3C2=O)cc1 | inactive | – | inactive | – | – | 4.11% [at 17.1 µM, percent relative to cAMP agonist control] | 8.07% [at 30.8 µM] | 9.24% [at 30.8 µM] | – |
| O=C(COC(=O)c1ccc([N+](=O)[O-])s1)NCc1ccccc1 | inactive | inactive | inactive | inactive | inactive | – | – | – | – |
| C=Cc1ccc(Cn2nc(-c3ccccc3)ccc2=O)cc1 | inactive | – | inactive | – | – | -8.97% [at 17.1 µM, percent relative to cAMP agonist control] | -16.6% [at 30.8 µM] | 15.7% [at 30.8 µM] | – |
| O=C(CCC1N=C2c3ccccc3N=C(SCc3ccc(Cl)cc3)N2C1=O)NCc1cccs1 (stereo not given) | inactive | inactive | inactive | inactive | inactive | – | – | – | – |
| COc1cccc(OCc2nc3ccccc3n2Cc2ccccc2)c1 | inactive | inactive | inactive | inactive | inactive | – | – | – | – |
| C/C=C/c1cc(OC)c2c(c1)[C@H](C)[C@@H](c1ccc(O)c(OC)c1)O2 | inactive | inactive | inactive | inactive | inactive | – | – | – | – |
| Cc1cc(Cl)ccc1OCCCC(=O)OCC(=O)c1c(N)n(C)c(=O)n(C)c1=O | inactive | – | inactive | – | – | 11.9% [at 17.1 µM, percent relative to cAMP agonist control] | -16.7% [at 30.8 µM] | 27.4% [at 30.8 µM] | – |
| COc1cc(/C=C2/C(=O)NN(c3cccc(Cl)c3)C2=O)cc(OC)c1O | inactive | – | inactive | – | – | 11.7% [at 17.1 µM, percent relative to cAMP agonist control] | -0.0912% [at 30.8 µM] | 4.51% [at 30.8 µM] | – |
| O=C(O)CCn1cc(/C=C\C(=O)c2ccc(Cl)cc2)c(-c2cccc(Br)c2)n1 | inactive | – | inactive | – | – | 4.02% [at 17.1 µM, percent relative to cAMP agonist control] | 0.257% [at 30.8 µM] | 15.3% [at 30.8 µM] | – |
| COc1cc(CN(C)CC2CCCN(CCc3ccccc3F)C2)cc(Cl)c1OC (stereo not given) | inactive | inactive | inactive | inactive | inactive | – | – | – | – |
| CC(C)(C)NC(=O)COC(=O)c1c2c(nc3ccccc13)CCC2 | inactive | – | inactive | – | – | 2.28% [at 17.1 µM, percent relative to cAMP agonist control] | -10.2% [at 30.8 µM] | 16.3% [at 30.8 µM] | – |
| Cc1ccc(-c2csc(/C(C#N)=C(\O)CCl)n2)cc1 | inactive | – | inactive | – | – | -6.35% [at 17.1 µM, percent relative to cAMP agonist control] | -2.33% [at 30.8 µM] | 14.1% [at 30.8 µM] | – |

| SMILES | Potency [1] | Potency [2] | Potency [3] | Potency [4] | Potency [5] | activation [2] | activity change, negative = inhibition [4] | activation [5] | outcome [3] |
| --- | --- | --- | --- | --- | --- | --- | --- | --- | --- |
| CC(C)(C)N1CC(c2nc3ccccc3n2CCOc2ccccc2)CC1=O (stereo not given) | inactive | inactive | inactive | inactive | inactive | – | – | – | – |
| Cc1ccc(C(=O)Cc2ccccc2)c(O)c1 | inactive | – | inactive | – | – | 0.272% [at 17.1 µM, percent relative to cAMP agonist control] | -3.71% [at 30.8 µM] | 23.4% [at 30.8 µM] | – |
| COc1ccc(NC(=O)CSc2nc3sc4c(c3c(=O)n2-c2ccc(OC)cc2)CCN(C)C4)cc1 | inactive | – | inactive | – | – | -8.15% [at 17.1 µM, percent relative to cAMP agonist control] | -8.97% [at 30.8 µM] | 31.5% [at 30.8 µM] | – |
| C=CCc1ccccc1OCCSc1nc(-c2ccccc2F)nc2cc(=O)[nH]n12 | inactive | inactive | inactive | inactive | inactive | – | – | – | – |
| CCN(C(=O)c1noc2c1COc1ccc(C)cc1-2)c1cccc(C)c1 | inactive | inactive | inactive | inactive | inactive | – | – | – | – |
| O=C(O)C1CC(c2ccc(F)cc2)=NO1 (stereo not given) | inactive | – | inactive | – | – | -14.9% [at 17.1 µM, percent relative to cAMP agonist control] | -15.4% [at 30.8 µM] | 21.8% [at 30.8 µM] | – |
| CC(C)c1ccc(C2=CC(c3cccc(Cl)c3)n3ncnc3N2)cc1 (stereo not given) | inactive | inactive | – | inactive | inactive | – | – | – | inactive [at 12.7 µM] |
| COc1cc(O)c(C=NN2C(=O)CSC2=S)c(OC)c1 | inactive | inactive | inactive | inactive | inactive | – | – | – | – |
| Cc1ccc(SCC(=O)OCC(=O)N(C)CC(=O)Nc2ccc(F)cc2)cc1C | inactive | – | inactive | – | – | 5.96% [at 17.1 µM, percent relative to cAMP agonist control] | -28.7% [at 30.8 µM] | 26.8% [at 30.8 µM] | – |
| COc1ccccc1N1CCN(CC(O)COc2ccc(C)cc2C(C)(C)C)CC1 (stereo not given) | inactive | inactive | inactive | inactive | inactive | – | – | – | – |
| CCOC(=O)c1ccccc1NC(=O)CSc1nc2c(sc(=S)n2CC)c(=O)[nH]1 | inactive | – | inactive | – | – | 5.86% [at 17.1 µM, percent relative to cAMP agonist control] | -2.38% [at 30.8 µM] | 10.2% [at 30.8 µM] | – |
| CC(C)(C)c1ccc(C(=O)N/C(=C\c2cccc([N+](=O)[O-])c2)C(=O)Nc2cccc(C(=O)O)c2)cc1 | inactive | – | inactive | – | – | 8.06% [at 17.1 µM, percent relative to cAMP agonist control] | -17.2% [at 30.8 µM] | 22.2% [at 30.8 µM] | – |
| CCOc1ncccc1C(=O)OC(C)C(=O)Nc1ccc(Cl)cn1 (stereo not given) | inactive | – | 213 nM (active) | – | – | 7.63% [at 17.1 µM, percent relative to cAMP agonist control] | -16.3% [at 30.8 µM] | 15.5% [at 30.8 µM] | – |
| Cc1nn(-c2ccccc2)c(C)c1-c1cc(C(=O)N/N=C/c2ccc(O)cc2)[nH]n1 | inactive | – | inactive | – | – | -7.34% [at 17.1 µM, percent relative to cAMP agonist control] | -7.56% [at 30.8 µM] | 9.11% [at 30.8 µM] | – |
| CCCN1C(=O)c2ccccc2NC1c1ccc(OC)c(CSc2ccccn2)c1 (stereo not given) | inactive | inactive | inactive | inactive | inactive | – | – | – | – |
| O=C(Nc1nc(-c2ccc(Cl)cc2)cs1)C1=COCCO1 | inactive | – | inactive | – | – | 5.12% [at 17.1 µM, percent relative to cAMP agonist control] | -14.7% [at 30.8 µM] | 13.1% [at 30.8 µM] | – |
| Cc1ccc(C)n1-c1ccc(C(=O)/C=C/N(C)C)cc1 | inactive | – | inactive | – | – | 4.94% [at 17.1 µM, percent relative to cAMP agonist control] | -17.3% [at 30.8 µM] | 0.307% [at 30.8 µM] | – |
| O=c1c2ccccc2c(C=Nc2ccc(O)cc2)c(O)n1Cc1ccccc1 | inactive | – | inactive | – | – | 1.98% [at 17.1 µM, percent relative to cAMP agonist control] | -7.68% [at 30.8 µM] | 1.81% [at 30.8 µM] | – |
| O=C(/C=C/c1ccc(Br)o1)NCc1ccccc1 | inactive | – | inactive | – | – | -1.62% [at 17.1 µM, percent relative to cAMP agonist control] | 13% [at 30.8 µM] | 21.3% [at 30.8 µM] | – |
